Laboratory results from PubChem BioAssay AID463173 (ICCB-Longwood Screening Facility, Harvard Medical School, 2010).
In all, about 52,000 compounds went through this assay and about 4,300 (8.3%) were called active. Many of the other results were omitted from the sample, so actives are more common in it than they were. A number with no mark means an inactive call. Rule as the data show it: active = survival mostly below about 52% (no sharp cut-off); inactive = mostly above about 56%.

system: DeltatarO mutant; assay: growth inhibition of S. aureus wild type versus tarO mutant, primary screen, teichoic acid synthesis inhibitors, RN4220, OD600 (AID 463173); conditions: OD600, 18 h, hits give low values, screened at 18.75 µg/mL (by protocol)

Row | Compound | survival
1 | Cc1ccc(-n2nc(C(=O)N3CCN(c4ccccc4)CC3)c(=O)n(C)c2=O)cc1 | 124%
2 | CCN(Cc1ccccc1)C(=O)c1nn(-c2ccc(OC)cc2)c(=O)c2c1c1ccccc1n2C | 68%
3 | Cc1cc2ncn(S(=O)(=O)c3ccc(S(N)(=O)=O)cc3)c2cc1C | 84%
4 | COc1ccc(Cl)cc1NC(=O)CSc1nnc(C)n2c1cc1sccc12 | 68%
5 | COC(=O)c1ccc([C@@H]2Nc3c(OC)ccc(C)c3[C@@H]3C=CC[C@@H]32)cc1 | 49%
6 | O=C1C2=C(Nc3ccccc3SC2c2ccc(Cl)c(Cl)c2)c2ccccc21 (configuration not stated) | 22% (active)
7 | Cc1cccc(OCC(=O)Nc2ccc(C(=O)OCc3cc(=O)n4nc(C5CC5)sc4n3)cc2)c1 | -2% (active)
8 | CCOC(=O)c1ccc(NC(=O)C(=O)NCc2ccco2)cc1 | 63%
9 | Cc1ccc(CNC(=O)c2sc3nc(C)cc(C)c3c2-n2cccc2)cc1 | 90%
10 | Cc1ccc(OC(=O)c2cc(-c3ccc4c(c3)OCCO4)on2)cc1C | -2% (active)
11 | Cc1ccc(C)c(CN2C(=O)c3ccccc3Sc3ccc(C(=O)NC4CCCC4)cc32)c1 | 128%
12 | CCOc1ccc(C(c2c(O)cc(C)n(CCOC)c2=O)N2CCC(C)CC2)cc1 (configuration not stated) | 73%
13 | Cc1ccn2c(Nc3ccccc3C)c(-c3ccncc3)nc2c1 | 85%
14 | CCc1ccc(-n2c(SCC(=O)NC(C)CC)nc3n[nH]c(C)c3c2=N)cc1 (configuration not stated) | 122%
15 | Cc1ccc(Cl)cc1-n1ncc2c(NCCc3ccccc3)ncnc21 | 60%
16 | CCOC(=O)c1c(NC(=O)c2cc(-c3ccc(Br)cc3)on2)sc(C(C)=O)c1C | 88%
17 | Cc1cc(-n2c(C)nc3ccccc3c2=O)ccc1NC(=O)c1ccccc1[N+](=O)[O-] | 69%
18 | CCCc1cnc2c(c1SCc1ccc(C(F)(F)F)cc1)c(=O)n(C)c(=O)n2C | 54%
19 | Cc1noc(NS(=O)(=O)c2ccc(NC(=O)COc3ccccc3Br)cc2)c1C | 53%
20 | O=C(CCn1c(=O)c2sccc2n(Cc2ccc(F)cc2)c1=O)NCc1ccc2c(c1)OCO2 | 89%
21 | O=C(NCc1ccc(F)cc1)c1ccc2oc(=O)n(Cc3ccccc3)c2c1 | -2% (active)
22 | O=C(NCc1ccc(Cl)cc1)c1ccc2oc(=O)n(Cc3ccccc3)c2c1 | 109%
23 | CCc1nc2ccccc2n1CCO | 77%

Row | Compound | survival
24 | Cc1ccc(-c2nnc(Nc3ccc(S(N)(=O)=O)cc3)c3ccccc23)cc1S(=O)(=O)N1CCCCC1 | 103%
25 | CS(=O)(=O)N(Cc1ccccc1)c1ccc(C(=O)Nc2ccc(Cl)cc2)cc1 | 145%
26 | CCc1cccc(Nc2c3c(nc4ncnn24)CCC3)c1 | 95%
27 | Cc1cc(Br)ccc1NC(=O)CCNS(=O)(=O)c1cccc2nonc12 | 43% (active)
28 | COc1ccc(NC(=O)CSc2n[nH]c(-c3ccccc3)n2)cc1Cl | 88%
29 | Cc1ccccc1C(=O)Nc1ccccc1C(=O)OCc1cc(=O)n2ccsc2n1 | 77%
30 | CCN1CCSc2ccc(C(=O)NCc3ccc(F)cc3)cc21 | 97%
31 | COc1ccc(CNC(=O)C(C)Sc2nc(-c3ccccc3)cc(C(F)(F)F)n2)cc1 (configuration not stated) | 165%
32 | CCN(C(=O)c1cc2cc3ccc(OC)cc3nc2o1)c1cccc(C)c1 | 6% (active)
33 | CCCn1c(CCC(=O)Nc2ccccc2OC)nc2cccnc21 | 88%
34 | COc1ccc(/C=C(\C#N)c2nc(-c3cc4ccccc4oc3=O)cs2)cc1OC | 65%
35 | O=[N+]([O-])c1cc(-c2nc(-c3cccnc3)no2)ccc1NCc1ccccc1 | 63%
36 | COc1cccc(Nc2sc(C(=O)c3ccc(Cl)cc3)c(N)c2C(=O)NCc2ccc(C)cc2)c1 | 95%
37 | COC(=O)c1ccccc1NC(=O)c1ccc(COc2ccccc2Cl)o1 | 63%
38 | CNC(=S)N1C2CCC1CC(NC(=O)NC13CC4CC(CC(C4)C1)C3)C2 (configuration not stated) | 79%
39 | O=C(NCCc1csc(-c2cccc(F)c2)n1)c1ccc(Br)o1 | 83%
40 | Cc1cc(C)c2c(=O)c3c(oc2c1)C(=O)N(Cc1ccco1)C3c1ccc(F)cc1 (configuration not stated) | 53%
41 | CCN(CC)CCC(=O)c1ccc(OC(C)C)cc1 | 92%
42 | COc1ccc(CCNC(=O)C(C)n2nc(C)c3sc4ccccc4c3c2=O)c(OC)c1 (configuration not stated) | 58%
43 | COc1ccccc1NC(=O)CSc1oc(-c2ccccc2)nc1S(=O)(=O)c1ccccc1 | 145%
44 | COc1cccc(NC(=O)N(Cc2c[nH]c3ccccc23)C2CCCCC2)c1 | 65%
45 | CC(C)(C)Nc1nc(OCC#N)nc(N2CCOCC2)n1 | 113%
46 | CNC(=S)N1CCN(C(=O)/C(=C/c2ccc(F)cc2)NC(C)=O)CC1 | 95%

Row | Compound | survival
47 | COc1ccc(CNC(=O)c2cc3c(=O)[nH]c4ccc(C)cc4c3s2)c(OC)c1 | 44% (active)
48 | COc1ccccc1C(=O)CC1(O)C(=O)N(CC(N)=O)c2ccccc21 (configuration not stated) | 61%
49 | CCN(Cc1ccccc1)Cc1c(O)ccc2c(=O)c(-c3ccccc3Cl)c(C(F)(F)F)oc12 | 74%
50 | Cc1ccc(Cl)cc1NC(=O)/C(C#N)=C/c1c(C)n(Cc2ccccc2)c2ccccc12 | 95%
51 | Cc1ccc(C(=O)CSc2ncn(-c3ccccc3)n2)c(C)c1 | 42%
52 | CCCCc1nn2c(=O)cc(COC(=O)c3ccccc3C)nc2s1 | 83%
53 | COC(=O)c1cc2oc(C)cc2n1Cc1cccc(Cl)c1 | -8% (active)
54 | CCOC(=O)c1cnc2ccc(C)cc2c1Nc1ccc(OCc2ccccc2Cl)cc1 | 2% (active)
55 | CCN(CC)CCCNC(=O)c1ccc2c(=O)n(CCc3ccccc3)c(=O)[nH]c2c1 | 82%
56 | Cc1cn2c(=O)cc(COC(=O)COc3ccccc3C)nc2s1 | 76%
57 | COC(=O)c1sc2nc3ccccc3cc2c1N | 93%
58 | Cc1ccc(C)c(N2CCN(C3=C(c4ccccc4)C(=O)c4ccccc43)CC2)c1 | 100%
59 | O=C(O)CCCNc1ncnc2ccccc12 | 92%
60 | O=C(CNC(=O)c1ccc(F)cc1)OCc1cc(=O)n2nc(C3CC3)sc2n1 | 81%
61 | CCn1cnc2sc(C(=O)Nc3ccccc3)c(C)c2c1=O | 87%
62 | CCOc1ccccc1NC(=O)CSc1nnc2[nH]c(=O)cc(-c3ccccc3)n12 | 98%
63 | CNC(=O)C1CCC(Cn2c(=O)c3sccc3n(CC(=O)NCc3ccccc3)c2=O)CC1 (configuration not stated) | 32% (active)
64 | CN(C)c1ccc(CNC(=O)c2cnc3sc(N4CCCC4)nn3c2=O)cc1 | 67%
65 | O=C(CC1N=C2c3ccccc3N=C(SCc3ccc(F)cc3)N2C1=O)NCCc1ccccc1 (configuration not stated) | 85%
66 | O=C(NCc1ccccc1Cl)c1cnc2sc(N3CCOCC3)nn2c1=O | 71%
67 | Cc1ccc(C(=O)Nc2nnc(S(=O)(=O)N3CCc4ccccc43)s2)cc1 | 26% (active)
68 | CCCSc1nc(=O)c2c(n1C)NC(=O)CC2c1cccc(F)c1F (configuration not stated) | 54% (active)
69 | CCc1ccc(-n2nc(C)c3c(C(=O)N4CCN(c5ccccc5)CC4)cc(C)nc32)cc1 | 94%

Row | Compound | survival
70 | NNC(=O)C(Sc1n[nH]c(=O)[nH]c1=O)c1ccccc1 (configuration not stated) | 80%
71 | CCOc1ccccc1NC(=O)Cn1c(=O)ccc2cc(S(=O)(=O)N3CCC(C)CC3)ccc21 | 55%
72 | CCn1c(C(=O)Nc2ccccc2C(=O)OC)cc2sc(Cl)cc21 | 31% (active)
73 | Cc1nc2nc(SCC(=O)NCc3ccccc3Cl)nn2c(C)c1Cc1ccccc1 | 64%
74 | Cc1c(C(=O)N2CCCCCC2)c(S(=O)(=O)Nc2ccc(OC(F)(F)F)cc2)c(C)n1C | 113%
75 | Cc1ccc(-c2nc3ccc(Cl)cn3c2Nc2ccc3c(c2)OCCO3)s1 | 107%
76 | O=C(O)CCN1CCCC1 | 78%
77 | COc1ccccc1N1CCN(C(=O)C2CCN(S(=O)(=O)c3cn(C)cn3)CC2)CC1 | 46% (active)
78 | CCCOc1ccc(C2C3CN(CC)CC=C3C(C#N)=C(N)C2(C#N)C#N)cc1OC (configuration not stated) | 0% (active)
79 | Cc1ccc(S(=O)(=O)Nc2c(C)nc3nc(C)[nH]n3c2=O)c(C)c1 | 117%
80 | Cc1cc(N2CCN(c3cccc(C(F)(F)F)c3)CC2)n2nc(-c3ccccc3)nc2n1 | 41% (active)
81 | O=C(Nc1cccc(C(=O)OCc2cc(=O)n3nc(C4CC4)sc3n2)c1)c1ccc(F)cc1 | 70%
82 | CCc1ccc(Cn2c(CNS(=O)(=O)c3ccc(C)c(C)c3)nc3cccnc32)cc1 | 81%
83 | CC(=O)c1ccc(NC(=O)CCc2nc(-c3ccc(C)cc3)no2)cc1 | 67%
84 | Cc1cccc(C)c1NC(=O)c1oc2ccc3c(c2c1C)C(=O)CC(C)(C)O3 | 42% (active)
85 | CC(=O)Nc1ccc(NC(=O)CCCn2nc(C)c3sc4ccccc4c3c2=O)cc1 | 83%
86 | O=C(COc1ccc(Cl)cc1Cl)Nc1cccc2cccnc12 | 79%
87 | Cc1cccc(C(=O)N2CCc3cc(CNC(=O)c4cc5ccccc5[nH]4)ccc32)c1 | 81%
88 | Cc1ccccc1Nc1sc(C(=O)c2ccccc2)c(N)c1S(C)(=O)=O | 99%
89 | Cc1ccc(OCC(=O)N(Cc2ccc(Cl)cc2)Cc2ccco2)cc1C | 58%
90 | CCC(=O)Nc1sc2c(c1C(=O)Nc1ccc(Br)cc1)CCCCC2 | 135%
91 | CC1(C)CC(=O)C2=C(C1)NC1=C(C(=O)CC(C)(C)C1)C2c1ccc2c(c1)OCO2 | 96%
92 | CC(Oc1ccccc1)C(=O)Nc1nnc(S(=O)(=O)N2CCCCCC2)s1 (configuration not stated) | 50%
